Records with an inconclusive call do not appear. A call without a number means that no potency is given here. A number with no mark means an inactive call. Active and inactive are the calls of the source. Calls come from the whole dose curve; as a rule, active = well fitted cell-killing curve with a large enough effect in the repeat runs; inconclusive = weak or mixed curves, or effect the other way; inactive = no such curve, though single readings can be large or run the other way.
Assay: qHTS assay to identify small molecule antagonists of the sonic hedgehog signaling (Shh) pathway - cell viability counter screen (AID 1259367); note: nearly all actives have a fitted effect of over 55% in size
Conditions: NIH/3T3 Gli1-Luc viability, CellTiter-Fluor, 24 h; series mostly up to 92.4 µM
Description: National Center for Advancing Translational Sciences [NCATS]
NIH Chemical Genomics Center [NCGC]
U.S. Environmental Protection Agency [EPA]
National Institutes of Environmental Health Sciences [NIEHS]
National Toxicology Program [NTP]
U.S. Food and Drug Administration [FDA]
The sonic hedgehog (Shh) pathway is essential for normal embryonic development. Dysregulation of the Shh pathway can cause severe developmental defects in organs. Therefore chemicals that interfere with the pathway are potential developmental toxicants. A cell line designated 3T3Gli1-Luc (DMB/OARSA/CFSAN/FDA, Laurel, MD), a NIH/3T3 derived clone containing stably integrated Gli1-Luc reporter is used to detect chemical interference of the Shh pathway, by changes in the expression of the firefly Luc gene under the control of the Gli1 transcriptional response element. This cell line was used to screen Tox21 libraries for identifying and prioritizing the potential developmental toxicants that interfere Shh pathway. Conditioned medium-stimulated mode was used to screen for chemicals inhibiting Shh signaling. The cytotoxicity of the compounds was tested in parallel by measuring the cell viability using CellTiter-Fluor assay system (Promega, Madison, WI) in the same wells.
Tox21 Assay Protocol Summary:
3T3 Gli1-Luc cells were dispensed at 2,000 per well in 5uL of culture medium into white solid bottom 1536-well plates (Greiner Bio-One, Monroe, NC) using a Multidrop Combi (Thermo Scientific, Waltham, MA) dispenser. The assay plates were incubated at 37 C and 5% CO2 for 4hr, and then 23nL of compounds dissolved in DMSO and positive control were transferred using a Pintool station (Wako, San Diego, CA). The compound transfer was followed by the addition of 1ul conditioned medium or assay buffer using two separate tips of Flying Reagent Dispenser (FRD, Aurora Discovery, San Diego, CA). The assay plates were incubated at 37C and 5% CO2 for 24hr. For viability read, after 23hr of compound treatment, 1uL of CellTiter-Fluor reagent (Promega Corporation, Madison, WI) was added to each well of the assay plates using Flying Reagent Dispenser (FRD, Aurora Discovery, San Diego, CA) and incubated the assay plates at 37C for 1hr. The fluorescence signal was quantified using a ViewLux plate reader (Perkin Elmer, Shelton, CT).
For `NNc1nnc(NN)c2ccccc12`, the Potency was “inactive”.
For `C=CC(OCC)OCC`, the Potency was “inactive”.
With `CC(C)C[C@H](NC(=O)CNC(=O)[C@H](Cc1ccc(O)cc1)NC(=O)[C@H](CO)NC(=O)[C@H](Cc1c[nH]c2ccccc12)NC(=O)[C@H](Cc1cnc[nH]1)NC(=O)[C@@H]1CCC(=O)N1)C(=O)N[C@@H](CCCN=C(N)N)C(=O)N1CCC[C@H]1C(=O)NCC(N)=O` (stereo in doubt) the Potency was “inactive”.
In the case of `CCCOC(OCCC)OCCC`, the Potency is reported as “inactive”.
In the case of `ClCCCl`, the Potency is reported as “inactive”.
With `CC(C)CCCC(C)(C)O` the Potency was “inactive”.
In the case of `CC(C)C(=O)OCc1cccc(OC(=O)[C@@H]2N3C(=O)[C@@H](NC(=O)Cc4ccccc4)[C@H]3SC2(C)C)c1`, the Potency is reported as “inactive”.
For `Nc1ccc2cc(S(=O)(=O)O)cc(O)c2c1`, the Potency was “inactive”.
In the case of `CCCCCCCC/C=C\CCCCCCCC(=O)OCCCC`, the viability change, negative = cytotoxic is reported as 1.8% [at 19 µM].
In the case of `CC(C(=O)O)c1ccc2c(c1)CC(=O)c1ccccc1S2` (stereo not given), the Potency is reported as “inactive”.
With `CCOC(=O)c1ncn2c1CN(C)C(=O)c1cc(F)ccc1-2` the Potency was “inactive”.
For `CCCCNc1ccc(C(=O)OCCN(C)C)cc1`, the Potency was “inactive”.
For `CC(CO)c1ccccc1` (stereo not given), the Potency was “inactive”.
In the case of `C=C(C)C1CCC(C)(O)CC1` (stereo not given), the Potency is reported as “inactive”.
With `BrCc1cccc(Oc2ccccc2)c1` the Potency was “inactive”.
In the case of `CC(C)NCC(O)COc1ccc(COCCOC(C)C)cc1` (stereo not given), the Potency is reported as “inactive”.
For `COc1ccc(OC)c(Cl)c1`, the Potency was “inactive”.
With `CC(N)C(=O)OC(C)(C)Cc1ccc(Cl)cc1` (stereo not given) the Potency was “inactive”.
For `COc1ccc(S(=O)(=O)N2c3ccc(Cl)cc3[C@@](O)(c3ccccc3Cl)[C@H]2C(=O)N2CCC[C@@H]2C(N)=O)cc1OC`, the Potency was “inactive”.
In the case of `COc1ccc(Br)c(C)c1`, the Potency is reported as “inactive”.
With `CCOc1cc([N+](=O)[O-])c(OCC)cc1N1CCOCC1` the Potency was “inactive”.
In the case of `CCCC/C=C/C=C\C=O`, the Potency is reported as “inactive”.
With `NC(CO)C(=O)NNCc1ccc(O)c(O)c1O` (stereo not given) the Potency was “inactive”.
For `O=S(=O)(O)c1ccc2cc(O)c(S(=O)(=O)O)cc2c1`, the Potency was “inactive”.
In the case of `CC(C)CC(C)CC(C)CC(C)COC(=O)c1ccccc1C(=O)OCC(C)CC(C)CC(C)CC(C)C` (stereo not given), the Potency is reported as “inactive”.
For `O=C(NCCc1c[nH]c2ccccc12)c1cccnc1`, the Potency was “inactive”.
For `CC(CC=O)CCCC(C)(C)O` (stereo not given), the Potency was “inactive”.
In the case of `CCCC(=O)C(C)=O`, the Potency is reported as “inactive”.
With `CCOCCOC(=O)/C=C/c1ccc(OC)cc1` the Potency was “inactive”.
With `Cc1ccccc1OCC(O)CO` (stereo not given) the Potency was “inactive”.
With `Cc1ccc(S(=O)(=O)O)c(C)c1` the Potency was “inactive”.
In the case of `COC(=O)CCc1ccc(OCC(O)CNC(C)C)cc1` (stereo not given), the Potency is reported as “inactive”.
With `CCC(C=O)CC` the Potency was “inactive”.
In the case of `O=C1CC(c2ccc(Cl)cc2)CC(=O)N1`, the Potency is reported as “inactive”.
For `OCCC(F)(F)C(F)(F)C(F)(F)C(F)(F)C(F)(F)C(F)(F)C(F)(F)C(F)(F)F`, the Potency was “inactive”.
With `CC(=C(CCOC(=O)C(C)C)SSC(CCOC(=O)C(C)C)=C(C)N(C=O)Cc1cnc(C)nc1N)N(C=O)Cc1cnc(C)nc1N` the Potency was “inactive”.
For `Cc1c(I)c(=O)n(-c2ccccc2)n1C`, the Potency was “inactive”.
In the case of `CC(=O)NCc1c(I)c(NC(C)=O)c(I)c(C(=O)O)c1I`, the Potency is reported as “inactive”.
With `CC1COc2ccccc2N1` (stereo not given) the Potency was “inactive”.
With `CCCCCCN` the Potency was “inactive”.
